Measurements as given in ChEMBL document CHEMBL1157539, “Thousands of chemical starting points for antimalarial lead identification” (Nature, 2010).

System: Plasmodium falciparum
Test: GSK_TCMDC: Inhibition of Plasmodium falciparum 3D7 in whole red blood cells, using parasite LDH activity as an index of growth. Test compounds present at 2uM
Type: functional

| Structure (SMILES) | Inhibition |
| --- | --- |
| CC(C)N1CCC(N(Cc2ccc(-c3ccc(C(F)(F)F)cc3)cc2)C(=O)Cn2c(SCc3cccc(F)c3F)cc(=O)c3c2CCC3)CC1.O=C(O)C(O)C(O)C(=O)O | 88% |
| COc1c(C2CCN(CCCCNC(=O)c3ccc(-c4ccc(C#N)cc4)nc3)CC2)ccc2c1CCCC2 | 95% |
| Cc1cc(Cc2ccc(S(=O)(=O)c3cc4c(cc3O)CCN(C)CC4)cc2)ccc1Cl.Cl | 96% |
| Cc1ccc(-n2cc(CNCCc3nc(C)c[nH]3)c(-c3ccc(F)cc3)n2)cc1 | 86% |
| O=C(N[C@@H](CC1CCCCC1)C(=O)NC1CC1)c1ccc(O)c(-c2cccc(C(F)(F)F)c2)c1 | 99% |
| O=C(Nc1ccccc1F)N(CCCn1ccnc1)Cc1csc(-c2ccc(CNCc3ccccc3)cc2)n1.O=C(O)C(F)(F)F | 93% |
| Clc1ccc2c(N3CCCNCC3)ccnc2c1 | 100% |
| O=C(NC1CCN(Cc2ccc3c(c2)OCCO3)CC1)c1ccc(-c2cccc(C(F)(F)F)c2)s1.O=C(O)C(F)(F)F | 100% |
| O=c1cc(NCCCNCc2cc(C(F)(F)F)ccc2Cl)[nH]c2ccccc12 | 90% |
| O=C(O)C(F)(F)F.O=S(=O)(NCCN1CCCC1)c1cccc(-c2ccc(CNCc3ccsc3)cc2)c1 | 100% |
| Brc1cc(CNCCCNc2nc3ccccc3[nH]2)sc1Br.Cl | 100% |
| NCCCNc1ccnc2cc(Cl)ccc12 | 100% |
| COc1ccccc1CC1CCCN(C2CCC(NC(=O)c3cc4ccccc4[nH]3)CC2)C1 (centres undefined) | 98% |
| O=C(NCc1ccc(C(=O)NCc2cccc3ccccc23)cc1)c1ccc(O)c(-c2ccc(Cl)c(Cl)c2)c1 | 100% |
